Measurements reported in PubChem BioAssay AID504452 (The Scripps Research Institute Molecular Screening Center, 2011).
The source made the active and inactive calls. Rule as the data show it: active = activation above about 85%; inactive = the rest.

Molecular target: Peroxisome proliferator-activated receptor gamma (Homo sapiens) (UniProt P37231)
Assay: PPARg partial agonist activation, primary screen, cell-based, luciferase reporter, luminescence (AID 504452);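 also: Cos-1 cells carrying PPARgamma and a response element luciferase reporter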
Conditions: at 5 µM, stronger effect = higher value; activation (% of full agonist control): measured here: relative to full agonist control

Sequence of Peroxisome proliferator-activated receptor gamma (Homo sapiens) (P37231 whole entry, looked up): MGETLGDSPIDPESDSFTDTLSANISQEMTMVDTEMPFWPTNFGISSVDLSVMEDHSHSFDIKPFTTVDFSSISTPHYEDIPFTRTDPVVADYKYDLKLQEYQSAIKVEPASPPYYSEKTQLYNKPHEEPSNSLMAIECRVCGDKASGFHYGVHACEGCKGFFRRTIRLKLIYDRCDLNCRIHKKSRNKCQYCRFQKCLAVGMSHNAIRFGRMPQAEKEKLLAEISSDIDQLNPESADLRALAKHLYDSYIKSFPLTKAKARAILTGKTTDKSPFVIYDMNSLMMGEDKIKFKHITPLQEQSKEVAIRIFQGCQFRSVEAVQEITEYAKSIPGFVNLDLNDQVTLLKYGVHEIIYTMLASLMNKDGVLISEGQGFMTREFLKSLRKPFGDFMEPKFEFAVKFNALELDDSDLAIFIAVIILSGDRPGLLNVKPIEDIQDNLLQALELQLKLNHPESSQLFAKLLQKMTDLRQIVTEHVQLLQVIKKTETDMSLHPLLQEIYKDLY

Compound	activation (% of full agonist control) [%]	activation (% of partial agonist control)
O=C(Cn1c(=O)c(=O)n(Cc2ccccc2)c2ccc(Cl)cc21)NCC1CCCO1 (centres undefined)	31.1	68.9% (inactive)
O=C(NCCCn1ccnc1)C(=O)NCC(c1cccnc1)N1CCN(c2ccc(F)cc2)CC1 (centres undefined)	31.2	69% (inactive)
O=C(NCC(c1ccco1)N1CCc2ccccc2C1)c1cccc(F)c1 (centres undefined)	33.4	74% (inactive)
O=C(CCCCCNC(=O)N1CCn2c1nc1ccccc12)N[C@@H](Cc1ccccc1)C(=O)O	32.6	72.2% (inactive)
CCOc1ccc(C2c3[nH]c4ccccc4c3CCN2Cc2cccn2-c2ncccn2)cc1 (centres undefined)	39.5	87.5% (active)
COc1cccc(CN2CCN(Cc3ccc4c(NC(C)=O)cccc4n3)CC2CCO)c1 (centres undefined)	36.5	80.7% (inactive)
O=C(CNC(=O)c1nc[nH]c1C(=O)N1CCc2ccccc2C1)OCc1ccccc1	40.3	89.3% (active)
O=C1C(=O)N(CC2CCCO2)C(c2ccco2)/C1=C(/O)c1ccc(F)cc1 (centres undefined)	15	33.1% (inactive)
COc1ccc(N2CCN(C3CC(=O)N(Cc4ccc(N5CCCC5=O)cc4)C3=O)CC2)cc1 (centres undefined)	27.6	61.2% (inactive)
COC(=O)c1cc(C(=O)N2CCN(c3cccc(Cl)c3)CC2)cc([N+](=O)[O-])c1	27	59.7% (inactive)
COc1cccc(C2/C(=C(/O)c3ccccc3)C(=O)C(=O)N2Cc2ccco2)c1 (centres undefined)	35.3	78.2% (inactive)
O=C(O)COc1ccccc1/C=C1\SC(=S)N(NC(=O)c2ccccc2O)C1=O	41.4	91.7% (active)
COc1ccc2nc(N3C(=O)C(O)=C(C(=O)c4ccco4)C3c3ccc(C)o3)sc2c1 (centres undefined)	41.1	91.1% (active)
Cc1ccc2cc(CN(Cc3ccccc3)Cc3nnnn3C3CCCC3)c(=O)[nH]c2c1	39.2	86.8% (active)
O=C(COc1cc(F)ccc1[N+](=O)[O-])N1N=C(c2cccs2)CC1c1ccco1 (centres undefined)	35.6	78.9% (inactive)
O=C(NC(Cc1ccccc1)C(=O)N1CCN(c2ccccc2O)CC1)c1ccccc1 (centres undefined)	40.7	90.2% (active)
Cc1nn(Cc2cccc(C(=O)Nc3ccn(Cc4ccccc4F)n3)c2)c(C)c1[N+](=O)[O-]	32.8	72.6% (inactive)
O=C(Cc1cccc(C(F)(F)F)c1)Nc1cc(S(=O)(=O)N2CCOCC2)ccc1N1CCCC1	31.4	69.5% (inactive)
CC1Cc2cc(/C(O)=C3/C(=O)C(=O)N(CCN4CCOCC4)C3c3ccc(N(C)C)cc3)ccc2O1 (centres undefined)	29.1	64.3% (inactive)
CC(Oc1ccc(F)cc1)C(=O)Nc1cc(S(=O)(=O)N2CCCCC2)ccc1N1CCOCC1 (centres undefined)	31.1	68.8% (inactive)
Cc1cc(N2C(=O)C(O)=C(C(=O)c3cccs3)C2c2cccc(Br)c2)no1 (centres undefined)	45.7	101% (active)
COc1cc(C2/C(=C(/O)c3ccc(F)cc3)C(=O)C(=O)N2CCCC(=O)O)ccc1O (centres undefined)	37	82% (inactive)
Cc1ccc(C(=O)NCc2cccc(C(F)(F)F)c2)cc1S(=O)(=O)N1CCCCC1	25.6	56.7% (inactive)
O=C(CSc1nc(=O)n(CCCN2CCOCC2)c2c1CCC2)Nc1cccc(F)c1	40.3	89.3% (active)

Compound	activation (% of full agonist control) [%]	activation (% of partial agonist control)
CN1CCN(S(=O)(=O)c2ccc(Sc3nc4ccccc4[nH]3)c3nsnc23)CC1	43.8	96.9% (active)
N#Cc1ccc(C(=O)Nc2cc(-c3ccc(F)cc3)nn2-c2ccccc2)cc1	27.4	60.6% (inactive)
Cc1cccc(N2CCN(C(=O)c3cccc(N4C(=O)C5CC=CC(C)C5C4=O)c3)CC2)c1C (centres undefined)	16.4	36.3% (inactive)
CC(Oc1ccc(F)cc1)C(=O)Nc1cc(S(=O)(=O)N2CCOCC2)ccc1N1CCCCC1 (centres undefined)	33.8	74.8% (inactive)
CC(C)C[C@H](NC(=O)N1CC(=O)Nc2ccccc21)C(=O)N[C@@H](Cc1c[nH]c2ccccc12)C(=O)O	31.3	69.4% (inactive)
CN(C)c1ccc(C(CNS(=O)(=O)c2cccc([N+](=O)[O-])c2)N2CCOCC2)cc1 (centres undefined)	31.9	70.6% (inactive)
O=C(CN1c2cccc3cccc(c23)S1(=O)=O)N1CCN(c2ccc(F)cc2)CC1	34.1	75.5% (inactive)
COCCn1cnc2c1c(=O)n(Cc1cc(C(C)=O)ccc1OC)c(=O)n2Cc1ccccc1	39.8	88.2% (active)
CCOc1cc(N2CCOCC2)c(OCC)cc1NC(=O)c1ccc2ccccc2n1	46.5	103% (active)
CC(=O)N1N=C(c2ccccc2)CC1c1cn(Cc2ccccc2)c2ccccc12 (centres undefined)	44.7	99% (active)
O=C1C(=O)N(Cc2ccccc2)C(c2cccc(O)c2)/C1=C(\O)c1ccc2c(c1)OCCO2 (centres undefined)	25.6	56.7% (inactive)
Cc1cc(C(=O)CN2C(=O)C(=O)N(Cc3ccccc3)C2=O)c(C)n1-c1ccc2c(c1)OCCO2	40.4	89.5% (active)
COc1cccc(NS(=O)(=O)c2ccc3c(c2)C2C=CCC2C(c2ccc(C(=O)O)cc2)N3)c1 (centres undefined)	32.7	72.4% (inactive)
Cn1cc(CNCc2cn[nH]c2-c2ccc(F)cc2)c(-c2ccc3c(c2)OCCO3)n1	29.7	65.8% (inactive)
O=C(c1cccc(S(=O)(=O)Nc2ccccc2Cl)c1)N1CCN(c2ccccc2O)CC1	28.5	63.2% (inactive)
COc1ccc(-n2c3c(cc(C(=O)NNc4ccccc4C)c2=O)C(=O)CC(C)(C)C3)cc1	32.7	72.5% (inactive)
Cc1cc(N2C(=O)C(=O)/C(=C(/O)c3ccc(F)cc3)C2c2ccc(F)cc2)no1 (centres undefined)	31.8	70.3% (inactive)
CCOc1cccc(/C(O)=C2/C(=O)C(=O)N(Cc3cccnc3)C2c2ccco2)c1 (centres undefined)	30.8	68.2% (inactive)
O=C(CCCCCNC(=O)N1CCn2c1nc1ccccc12)N[C@H](Cc1ccccc1)C(=O)O	27.3	60.5% (inactive)
CC(=O)N/C(=C\c1ccc2c(c1)OCO2)C(=O)NC(C(=O)O)c1ccccc1 (centres undefined)	27.7	61.4% (inactive)
O=C1CC(NS(=O)(=O)c2ccc3ccccc3c2)CN1c1ccccc1 (centres undefined)	31.7	70.2% (inactive)
COc1ccc(-c2nn(-c3ccccc3)cc2/C=C2/SC(=S)N(CCC(=O)O)C2=O)c(C)c1	44.4	98.3% (active)
COc1ccc2c(c1)c(=O)c(C(=O)c1ccc(F)cc1)cn2CC(=O)Nc1ccc(F)cc1	48.8	108% (active)
COc1ccc(C2C(C(=O)N3CCC(C(N)=O)CC3)CC(=O)N2c2ccc(OC)cc2)cc1 (centres undefined)	25.5	56.5% (inactive)

Compound	activation (% of full agonist control) [%]	activation (% of partial agonist control)
Cc1cc(C)c2nc(N3C(=O)C(O)=C(C(=O)c4ccco4)C3c3cccc(O)c3)sc2c1 (centres undefined)	29	64.1% (inactive)
COc1ccc(NC(=O)CC2C(=O)Nc3ccccc3N2CC(=O)N2CCCC2)cc1 (centres undefined)	30.4	67.3% (inactive)
COc1ccccc1NC(=O)C(=O)c1cn(CC(=O)N2CCOCC2)c2ccccc12	42.3	93.5% (active)
O=C(CC(C(=O)N1CCc2ccccc21)n1ccnc1)NCc1ccccc1 (centres undefined)	14.1	31.2% (inactive)
O=C(Nc1cc(Cl)ccc1O)c1cc2n(n1)C(C(F)(F)F)CC(c1ccc3c(c1)OCO3)N2 (centres undefined)	35	77.5% (inactive)
Cc1cccc(Cn2cc3c(=O)n(Cc4cccc(F)c4)nc-3c3ccccc32)c1	38	84.2% (inactive)
O=C(O)CC1=C(Nc2ccccc2)C(=O)N(c2ccccc2)C1c1ccc(F)cc1 (centres undefined)	31	68.7% (inactive)
COc1ccc(C=NNS(=O)(=O)c2ccc(F)cc2)cc1COc1cc(F)ccc1[N+](=O)[O-]	42.9	95% (active)
O=C(c1cc(-c2ccco2)nc2ccccc12)N1CCCC(C(F)(F)F)C1 (centres undefined)	27.6	61% (inactive)
COc1ccc(N2C(=O)C(CN3CCN(C)CC3)C2c2ccccc2)cc1 (centres undefined)	31.9	70.6% (inactive)
CC(=O)c1cccc(NC(=O)CSc2nc(=O)n(CCN3CCOCC3)c3c2CCCC3)c1	36.2	80.2% (inactive)
COc1cc(C(CC(=O)Nc2cccc(C)n2)N2Cc3ccccc3C2=O)cc(OC)c1OC (centres undefined)	29.1	64.3% (inactive)
CCOc1cccc(/C(O)=C2/C(=O)C(=O)N(CCN3CCOCC3)C2c2ccncc2)c1 (centres undefined)	41.3	91.4% (active)
Cc1ccc(OCC(=O)Nc2ccc(N3CCN(C(=O)c4ccco4)CC3)cc2)cc1	31.4	69.5% (inactive)
COc1cc(CN2CCN(c3cccc(C)c3C)CC2)cc([N+](=O)[O-])c1O	33.7	74.7% (inactive)
CCn1cnc2c1c(=O)n(Cc1cccc([N+](=O)[O-])c1)c(=O)n2Cc1ccccc1	64.1	142% (active)
Cc1nc2c(sc(=S)n2Cc2ccco2)c(=O)n1CC(=O)Nc1cc(F)ccc1F	32.4	71.8% (inactive)
COc1ccc(CNC(=O)Cn2c(=O)n(CCC(=O)N3CCCCC3)c(=O)c3sccc32)cc1	46.4	103% (active)
Cc1cccc(NC(=O)CSc2nc(=O)n(CCN3CCOCC3)c3c2CCCC3)c1C	33.1	73.2% (inactive)
COc1cccc(C2CC(=O)N3CN(c4ccccc4F)CSC3=C2C#N)c1 (centres undefined)	31.6	69.9% (inactive)
Cc1ccc(S(=O)(=O)Nc2ccccc2F)cc1C(=O)N1CCN(c2ccccc2O)CC1	33	73% (inactive)
COc1ccc(N(CC(=O)N2c3ccccc3CC2C)S(=O)(=O)c2c(C)nn(C)c2C)cc1 (centres undefined)	32.3	71.5% (inactive)
COC(=O)c1sc(N2C(=O)C(=O)/C(=C(/O)c3ccc(C)cc3)C2c2ccco2)nc1C (centres undefined)	37.7	83.5% (inactive)
Cc1nc2ncccn2c1-c1csc(Nc2cccc(C(=O)O)c2)n1	33.5	74.2% (inactive)
